# PubChem BioAssay AID1240 (Sanford-Burnham Center for Chemical Genomics, 2008)
# About 800 (1.6%) of roughly 50,000 compounds showed an effect of 50% or more. The full list was thinned out, with strong results kept by preference.
# Target: Bcl-2-like protein 10 (Homo sapiens) (UniProt Q9HD36)
# Assay: Phenotype converters, Bcl-B/TR3 peptide binding displacement, primary biochemical FP (AID 1240);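 also: 0% = Bcl-B with tracer peptide and DMSO and 100% = tracer peptide lacking Bcl-B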
# Settings: GST-Bcl-B / FITC-TR3 peptide fluorescence polarization; stronger effect = higher value; compound at 3.75 mg/L
# Sequence of Bcl-2-like protein 10 (Homo sapiens) (Q9HD36 whole entry, looked up): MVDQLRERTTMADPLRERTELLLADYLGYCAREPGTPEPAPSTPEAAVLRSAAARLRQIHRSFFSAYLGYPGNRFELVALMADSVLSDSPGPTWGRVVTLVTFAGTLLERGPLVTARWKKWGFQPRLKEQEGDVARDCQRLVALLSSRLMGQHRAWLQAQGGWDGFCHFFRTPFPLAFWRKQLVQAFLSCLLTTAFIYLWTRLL
row,Structure (SMILES),displacement [%]
1,CCc1ccccc1NC(=O)c1c(NC(=O)c2ccccc2Br)sc2c1CCC2,-4.1
2,CC1=NN(c2ccccc2)C(=O)C1C(C)C[N+](=O)[O-] (stereo not given),-9.8
3,NC1=NC(=O)/C(=C\c2ccc(S(=O)(=O)O)cc2)S1,12.8
4,NC(=O)c1ccccc1N=Cc1cc(Cl)cc(Cl)c1O,-7.2
5,COc1ccc(CCNC(=O)c2c(Cl)ccc(Cl)c2OC)cc1OC,57
6,Cc1ccc(N2C(=O)Cn3c2nc2c3c(=O)n(C)c(=O)n2C)cc1Cl,-12.5
7,C=CCN1C(=O)C(Cc2ccccc2)S/C1=N/N=C/c1ccccc1 (stereo not given),3
8,COC(=O)C1=C(C)N(c2ccc(C)c(C)c2)/C(=C/c2ccco2)C1=O,8.8
9,O=C(O)c1ccc(NC(=O)c2ccc(Cl)cc2)cc1,-3.6
10,COc1cc(OC)c(OC)cc1/C=C/c1cc(C(F)(F)F)[nH]c(=O)n1,7.5
11,COc1cc(/C=C2/C(=O)NC(=O)N(c3ccccc3)C2=O)ccc1OCC(=O)O,6.2
12,CC(=O)Nc1cc(-c2nc3ccccc3s2)ccc1Cl,11.6
13,COC(=O)CSc1nc(NC(C)=O)nc(C)c1Br,4.5
14,Cc1ccc(NC(=O)c2cnn(-c3ccccc3)c2NC(=O)c2ccccc2Cl)cc1C,3.3
15,c1ccc(-c2cc(-c3cc(-c4ccccc4)on3)no2)cc1,2.6
16,O=c1[nH]c2ccc(Cl)cc2c(-c2ccccc2)c1N1CCOCC1,-27.7
17,CCCC1=NN2C(=N)/C(=C/c3ccccc3C)C(=O)N=C2S1,32.9
18,CCOc1cc(/C=C2\C=C(c3ccc(C)cc3)OC2=O)ccc1OC(C)=O,111
19,O=C(Nc1c(C(=O)N2CCC(Cc3ccccc3)CC2)cnn1-c1ccccc1)c1ccccc1F,88.9
20,O=C(/C=C/Nc1ccccc1F)c1ccccc1,8.2
21,NC(=O)c1ccc(NC(=O)C2CCCC2)cc1,-4
22,CN(C)c1ccc(/C=C/C=C2/SC(N)=NC2=O)cc1,-17.2

row,Structure (SMILES),displacement [%]
1,O=C1c2ccccc2-c2onc3ccc(NC4CCCCC4)c1c23,59.4
2,CN(C)c1ccc(/C=N/NC(=O)c2ccc(CN3CCOCC3)cc2)cc1Br,6.3
3,CCSc1nnc2c(n1)OC(c1ccc(OCc3ccccc3)cc1)Nc1ccccc1-2 (stereo not given),120
4,Cc1nc(C)c(/C(O)=C/c2nc3ccccc3oc2=O)s1,-1.1
5,Cc1cccnc1NC(=O)Nc1ccc(F)cc1,0.2
6,CCC1=NN2C(=N)/C(=C/c3ccc(-c4ccc(Cl)cc4)o3)C(=O)N=C2S1,66.7
7,CCN(CC)CCNC(=O)c1ccc(Cl)c(Cl)c1,-5.2
8,COc1ccc(-n2nc3cc(C)c(NC(=O)c4ccco4)cc3n2)cc1,5.1
9,CCC(Oc1ccccc1)C(=O)NC(C)c1ccccc1 (stereo not given),-18.9
10,O=C(CSc1ncn[nH]1)c1ccc(Br)cc1,8.5
11,COc1ccc(NC(=O)C2=C(C)NC(=O)NC2c2cccc(OC)c2)cc1 (stereo not given),-15.9
12,Cc1ccc(C(C)C)c(OCC(=O)Nc2ccc(NC(=O)c3ccccc3Cl)cc2)c1,-2.1
13,Cc1ccccc1NC(=O)c1ccc2ccccc2n1,-3.8
14,COc1ccc(CNC(=O)CN(c2c(C)n(C)n(-c3ccccc3)c2=O)S(=O)(=O)c2ccccc2)cc1,-6.2
15,COC(=O)C(C)Oc1cc2oc(=O)cc(-c3ccccc3)c2cc1Cl (stereo not given),10.3
16,COc1ccc(CSCC(=O)O)cc1C(=O)O,-8.5
17,O=C1OC(c2ccc(F)cc2)=N/C1=C\c1cccc(Br)c1,74.2
18,CCOc1cc(/C=C2\C(=O)NC(=O)N(c3ccc(Cl)cc3)C2=O)cc(Cl)c1OCC(=O)O,-2.8
19,CCC12C(=O)C(CC)(C(c3ccccc3)=C1c1ccccc1)C1C(=O)N(c3ccccc3[N+](=O)[O-])C(=O)C12 (stereo not given),2
20,COc1ccc(/C(O)=C/c2nc3ccccc3oc2=O)cc1,-1.7
21,COc1cc(/C=C2\C=C(c3ccc(Cl)cc3)OC2=O)cc(Br)c1OC,-9.5
22,O=c1c2c(nc3cc(-c4ccc(Br)cc4)[nH]n13)CCS2,-9.1

row,Structure (SMILES),displacement [%]
1,CC(C)CN1C(=O)/C(=C/c2ccccc2F)SC1=S,10.4
2,O=C(NC1CCCCC1)c1ccc(Cl)c(Cl)c1,3.3
3,CC(=O)Nc1ccc2oc(-c3ccc4nc(NC(C)=O)sc4c3)nc2c1,-4.1
4,COc1ccccc1N1C(=O)c2cccc3c(N4CCCC4)ccc(c23)C1=O,102
5,CCOC(=O)C1=C(O)/C(=C/c2ccc(O)cc2)SC1=Nc1ccc(Cl)cc1,104
6,O=C(Nc1ccccc1C(=O)Nc1ccccn1)c1ccc([N+](=O)[O-])cc1,45.1
7,O=C(Nc1nccs1)c1ccc2c(c1)OCO2,32.1
8,COc1ccccc1CC1S/C(=N\N=C\c2cccc([N+](=O)[O-])c2)NC1=O (stereo not given),12.9
9,CC(=O)Nc1cccc(-c2nc3cc(C)ccc3o2)c1C,99.7
10,O=C1c2ccccc2C(=O)c2c(NC(=O)C3CC4CCC3C4)cccc21 (stereo not given),-7.7
11,CC(Oc1ccc(/C=C2/SC(=S)N(Cc3ccccc3)C2=O)cc1)c1ccccc1 (stereo not given),123
12,O=C(Nc1ccccc1)c1ccccc1N=Cc1ccc(Cl)c([N+](=O)[O-])c1,6.6
13,O=C(O)c1ccc(-c2ccc(/C=C3/SC(=O)N(c4ccccc4)C3=O)o2)cc1,27.7
14,COc1ccc(/C=C(\C#N)c2nc(-c3ccc(C)cc3)cs2)cc1,4.5
15,Clc1ccc(-c2noc(CCc3ccccc3)n2)cc1,13.2
16,CCC1CCc2c(sc(NC(=O)C3CCCC3)c2C(N)=O)C1 (stereo not given),-1.5
17,COc1ccc(-c2cc(C(=O)Nc3ccccc3OC)c3ccccc3n2)cc1,14.2
18,COc1ccc2c(c1)C1C=CCC1C(C(=O)O)N2 (stereo not given),150
19,CCOc1ccccc1NC(=O)c1c(NC(=O)c2ccccc2Br)sc2c1CCCC2,-3.8
20,O=c1c2c(nc3cc(-c4cccs4)[nH]n13)CCS2,75.8
21,O=C(NC1CCCCC1)c1ccc2nc3ccccc3nc2c1,81.5
